The results in this text go back to the supplement of paper PMC12067926.

Compound in the experiment: COc1c(Cl)ccc(Cl)c1C(=O)O
Kind of experiment: relative growth (AUC of 72 h growth curve relative to DMSO control, dAUC) (ratio); higher = more growth (less inhibition), active = hit call of the paper. The following applies: 20 µM. As to the method:
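Environmental bacterial isolates (Iceland stream sediment and Silwood Park soil) and whole stream-sediment communities were grown in LB from a 1:100 dilution with each pesticide at 20 µM (1% DMSO). A600 was read hourly for 72 h and the area under a spline-fitted growth curve (AUC) was computed. dAUC is the mean AUC of 3 biological replicates divided by the mean AUC of the DMSO controls. Significance was tested by Dunnett's test against the DMSO control.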
As for “Carnobacterium 1 (Carnobacterium gallinarum)”, the relative growth was 1.19 (inactive).

As for “Flavobacterium 1 (Flavobacterium glaciei)”, the relative growth is 1 (inactive).

Consider Sphingomonas 2 (Sphingomonas sp.), for which the relative growth is 1.01 (inactive).

Take “Pseudomonas 2 (Pseudomonas vancouverensis)”: the relative growth is 0.985 (inactive).

With Serratia 1 (Serratia sp. 2015-2462-01), the relative growth is 1.02 (inactive).

Turning to “Flavobacterium 2 (Flavobacterium succinicans)”, the relative growth is 1.01 (inactive).

Community 10: the relative growth is 1.03 (inactive).

Turning to “Prolinoborus 1 (Prolinoborus fasciculus)”, the relative growth is 0.986 (inactive).

Arthrobacter 2 (Arthrobacter humicola): the relative growth is 1.1 (inactive).

As for Aeromonas 3 (Aeromonas popoffii), the relative growth was 1.02 (inactive).

Take “Paenibacillus 1 (Paenibacillus castaneae)”: the relative growth was 1.01 (inactive).

On to Pseudomonas 6 (Pseudomonas sp.), for which the relative growth was 1.1 (inactive).

Take “Microbacterium 1 (Microbacterium arborescens)”: the relative growth is 1.02 (inactive).

For Community 7, the relative growth is 0.945 (inactive).

Pseudomonas 3 (Pseudomonas mandelii): the relative growth is 0.984 (inactive).

For the target Community 4, the relative growth was 1.09 (inactive).

In the case of Community 8, the relative growth was 0.99 (inactive).

For the target Pseudomonas 4 (Pseudomonas peli), the relative growth is 1.01 (inactive).

Turning to Rhizobium 1 (Rhizobium herbae), the relative growth is 0.947 (inactive).

For Argrobacterium 1 (Agrobacterium sp.), the relative growth was 1.01 (inactive).

Take Neobacillus 1 (Neobacillus soli): the relative growth was 1.06 (inactive).

With Community 6, the relative growth was 1.03 (inactive).

In the case of Aeromonas 2 (Aeromonas sobria), the relative growth is 1.01 (inactive).

Community 9: the relative growth was 1.09 (inactive).

With Pseudomonas 1 (Pseudomonas baetica), the relative growth is 0.637 (inactive).

In the case of Aeromonas 1 (Aeromonas sp. AE235), the relative growth is 1.02 (inactive).

Pseudomonas 5 (Pseudomonas baetica): the relative growth is 1.02 (inactive).

As for Arthrobacter 1 (Arthrobacter humicola), the relative growth is 0.981 (inactive).

For Arthrobacter 3 (Arthrobacter sp.), the relative growth is 1.07 (inactive).

As to Hymenobacter 1 (Hymenobacter glaciei), the relative growth was 1 (inactive).

As for Oryzobacter 1 (Oryzobacter terrae), the relative growth was 0.925 (inactive).

As to Bacillus 1 (Bacillus foraminis), the relative growth is 1.07 (inactive).
